Experimental data taken from PubChem BioAssay (EPA / NIEHS).
“And” between values parts separate entries of the source, which are not always exact repeats. Equal entries are not always repeated. Inconclusive results are not listed. A structure can be active in one record and inactive in another. The source made the active and inactive calls. How the source made its calls, unless noted: active means hit-call score of the fitted dose curve at least 0.9, where 1 is the maximum; inactive means score below 0.9.

Tests used:
[1] = biological target: human RAR-related Orphan Receptor beta (RORb), RORB (gene 6096) (UniProt Q92753); assay: ATG_RORb_TRANS: Attagene TRANS-FACTORIAL HepG2 Assay for human RAR-related Orphan Receptor beta (RORb) (AID 2283010; active means hit-call score of the fitted dose curve at least 0.9, where 1 is the maximum)
Procedure, shortened: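 Readout is reporter-gene mRNA induction, detected as fluorescence after RT-PCR and capillary electrophoresis, fitted for gain of signal against DMSO controls. Transiently transfected HepG2 liver cells carrying GAL4-UAS reporter constructs were treated for 24 hours.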

[2] = biological target: human RAR-related Orphan Receptor gamma (RORg), RORC (gene 6097) (UniProt P51449); assay: ATG_RORg_TRANS: Attagene TRANS-FACTORIAL HepG2 Assay for human RAR-related Orphan Receptor gamma (RORg) (AID 2283011; active means hit-call score of the fitted dose curve at least 0.9, where 1 is the maximum)
Procedure, shortened: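 HepG2 cells transiently transfected with GAL4-UAS reporter units and chimeric RORg-Gal4 construct; after 24 h chemical exposure, reporter mRNA measured by RT-PCR with fluorescent capillary electrophoresis, gain of signal fitted against DMSO.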

[3] = biological target: human Retinoid X Receptor beta (RXRb), RXRB (gene 6257) (UniProt P28702); assay: ATG_RXRb_TRANS: Attagene TRANS-FACTORIAL HepG2 Assay for human Retinoid X Receptor beta (RXRb) (AID 2283013; active means hit-call score of the fitted dose curve at least 0.9, where 1 is the maximum)
Procedure, shortened: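 Transfect HepG2 with GAL4-UAS multi-reporter constructs (chimeric NR-Gal4, TRANS format); dose compound 24 h; isolate RNA, RT-PCR, FAM primer extension, HpaI digest; quantify by capillary electrophoresis; positive direction vs DMSO.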

[4] = biological target: human Thyroid Receptor alpha (THRa1), THRA (gene 7067) (UniProt P10827); assay: ATG_THRa1_TRANS: Attagene TRANS-FACTORIAL HepG2 Assay for human Thyroid Receptor alpha (THRa1) (AID 2283014; active means hit-call score of the fitted dose curve at least 0.9, where 1 is the maximum)
Procedure, shortened: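 HepG2 cells transiently transfected with chimeric NR-Gal4 and GAL4-UAS reporter units, dosed 24 h. Reporter mRNA quantified by RT-PCR, fluorescent labeling, HpaI digestion and capillary electrophoresis; gain-of-signal fit versus DMSO.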

[5] = read-out: E-selectin (Homo sapiens) (UniProt P16581); assay: BSK_3C_Eselectin: BioMAP Diversity Plus: 3C Assay for Eselectin Biomarker Activity (AID 2283015); conditions: primary human endothelial cells (HUVEC); actives raise or lower the signal;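 on outcome: cell surface E-selectin protein quantified by ELISA 24 h after dosing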
Procedure, shortened: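 Primary human umbilical vein endothelial cells (3C system), read 24 h after compound addition; E-selectin measured by ELISA. Bidirectional curve fitting against DMSO baseline; cytotoxicity by parallel SRB total-protein staining.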

[6] = read-out: Monocyte Chemoattractant Protein-1 (MCP1), CCL2 (gene 6347); assay: BSK_3C_MCP1: BioMAP Diversity Plus: 3C Assay for Monocyte Chemoattractant Protein-1 (MCP1) Biomarker Activity (AID 2283017); conditions: primary human endothelial cells (HUVEC); actives raise or lower the signal
Procedure, shortened: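 Human umbilical vein endothelial cells (3C system) exposed to chemicals for 24 h; MCP-1 quantified by ELISA against the DMSO baseline with bidirectional fitting, and parallel SRB staining used to assess cytotoxicity.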

[7] = read-out: Monocyte Chemoattractant Protein-1 (MCP1), CCL2 (gene 6347); assay: BSK_4H_MCP1: BioMAP Diversity Plus: 4H Assay for Monocyte Chemoattractant Protein-1 (MCP1) Biomarker Activity (AID 2283018); conditions: primary human endothelial cells (HUVEC); actives raise or lower the signal
Procedure, shortened: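 ELISA read-out of MCP-1 from human vascular endothelial primary cells taken at 24 hours after compound exposure. Activity was fitted in both directions relative to DMSO, which served as negative control.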

[8] = read-out: Human Leukocyte Antigen - DR isotype (HLADR), HLA-DRA (gene 3122); assay: BSK_3C_HLADR: BioMAP Diversity Plus: 3C Assay for Human Leukocyte Antigen - DR isotype (HLADR) Biomarker Activity (AID 2283019); conditions: primary human endothelial cells (HUVEC); actives raise or lower the signal;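 on outcome: ELISA of cell-surface HLA-DR on HUVEC 24 h after dosing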
Procedure, shortened: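 HUVEC monoculture, HLA-DR measured by ELISA 24 h after chemical dosing. Fitted bidirectionally against DMSO baseline; parallel SRB staining assessed cytotoxicity, with 3C proliferation read by SRB at 48 h.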

[9] = read-out: Interleukin-8 (IL8), CXCL8 (gene 3576); assay: BSK_3C_IL8: BioMAP Diversity Plus: 3C Assay for Interleukin-8 (IL8) Biomarker Activity (AID 2283020); conditions: primary human endothelial cells (HUVEC); actives raise or lower the signal
Procedure, shortened: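 ELISA read-out of IL-8 from human umbilical vein endothelium, measured 24 h after chemical dosing. Activity is expressed relative to DMSO negative control, with both increases and decreases fitted.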

[10] = read-out: Monokine induced gamma interferon (MIG), CXCL9 (gene 4283); assay: BSK_3C_MIG: BioMAP Diversity Plus: 3C Assay for Monokine induced gamma interferon (MIG) Biomarker Activity (AID 2283021); conditions: primary human endothelial cells (HUVEC); actives raise or lower the signal;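 on AC50: MIG protein level measured by immunoassay in the treated endothelial cultures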
Procedure, shortened: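 Read-out is ELISA detection of MIG on human umbilical vein endothelial cells, taken 24 h after dosing. Gain or loss of signal was scored relative to DMSO controls using bidirectional curve fitting.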

[11] = biological target: human Vitamin D Receptor (VDR), VDR (gene 7421) (UniProt P11473); assay: ATG_VDR_TRANS: Attagene TRANS-FACTORIAL HepG2 Assay for human Vitamin D Receptor (VDR) (AID 2283022; active means hit-call score of the fitted dose curve at least 0.9, where 1 is the maximum)
Procedure, shortened: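 HepG2 cells were transiently transfected with GAL4-UAS reporter units and a chimeric VDR-Gal4 construct, then dosed for 24 hours. Reporter mRNA was quantified by RT-PCR, fluorescent labeling, HpaI digestion and capillary electrophoresis; gain of signal analysed vs DMSO.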

[12] = BSK_3C_Vis: BioMAP Diversity Plus: 3C Assay for Morphology Visualization (AID 2283025); conditions: primary human endothelial cells (HUVEC);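 further: light microscopy image of cell morphology used as background control; fitted both ways so gain or loss versus DMSO counts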
Procedure, shortened: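 Chemicals were added to primary human umbilical vein endothelium, cells were incubated 24 h, and morphology was then visualized by light microscopy. Gain or loss of signal was fitted bidirectionally relative to DMSO.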

[13] = read-out: Pselectin, SELP (gene 6403); assay: BSK_4H_Pselectin: BioMAP Diversity Plus: 4H Assay for Pselectin Biomarker Activity (AID 2283026); conditions: primary human endothelial cells (HUVEC); actives raise or lower the signal
Procedure, shortened: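 ELISA read-out of P-selectin on human umbilical vein endothelium after 24 h of dosing. Values derive from bidirectional fitting relative to DMSO. Parallel SRB protein staining flagged overt cytotoxicity.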

[14] = BSK_4H_SRB: Viability Assessment in the BioMAP Diversity Plus: 4H Assay (AID 2283027); conditions: primary human endothelial cells (HUVEC);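 further: cells exposed to compound for 24 h before staining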;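 on AC50: curves fitted both ways versus DMSO so AC50 may be loss or gain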
Procedure, shortened: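 Human umbilical vein endothelial cells, 24 h after chemical dosing; total protein measured by 0.1% sulforhodamine B staining after 10% TCA fixation, read at 560 nm. Bidirectional fitting against DMSO.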

[15] = BSK_BE3C_SRB: Viability Assessment in the BioMAP Diversity Plus: BE3C Assay (AID 2283028); conditions: primary human bronchial epithelial cells;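 on AC50: fitted both ways so AC50 may mark signal gain or loss versus DMSO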
Procedure, shortened: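 Human bronchial epithelial primary cells in confluent culture, 24 h after chemical dosing; total protein by 0.1% SRB staining after 10% TCA fixation, read at 560 nm. Bidirectional fitting versus DMSO baseline.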

[16] = biological target: Retinoic acid receptor RXR-alpha (Homo sapiens) (UniProt P19793); assay: ATG_RXRa_TRANS: Attagene TRANS-FACTORIAL HepG2 Assay for human Retinoid X Receptor alpha (RXRa) (AID 2283012; active means hit-call score of the fitted dose curve at least 0.9, where 1 is the maximum)
Procedure, shortened: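 Transient transfection of human HepG2 with multiple GAL4-UAS reporter constructs; 24 h compound exposure; total RNA isolated, reverse-transcribed, PCR-amplified, 6-FAM labelled, HpaI-cut, resolved by capillary electrophoresis. Positive-direction fit versus DMSO.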

[17] = read-out: Matrix Metallopeptidase 1 (MMP1), MMP1 (gene 4312); assay: BSK_BE3C_MMP1: BioMAP Diversity Plus: BE3C Assay for Matrix Metallopeptidase 1 (MMP1) Biomarker Activity (AID 2283024); conditions: primary human bronchial epithelial cells; actives raise or lower the signal
Procedure, shortened: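 Human bronchial epithelial cells (BE3C system) exposed to compound for 24 h; MMP1 then quantified by ELISA. Activity was fitted in both directions relative to DMSO.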

[18] = read-out: Interleukin-1 alpha (IL1a), IL1A (gene 3552); assay: BSK_BE3C_IL1a: BioMAP Diversity Plus: BE3C Assay for Interleukin-1 alpha (IL1a) Biomarker Activity (AID 2283016); conditions: primary human bronchial epithelial cells; actives raise or lower the signal
Procedure, shortened: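 BE3C primary human bronchial epithelium; cpd 24 h; IL-1a by ELISA; bidirectional fit vs DMSO; parallel SRB (0.1% SRB, 10% TCA fix, 560 nm) for cytotoxicity.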

Sequence of human RAR-related Orphan Receptor gamma (RORg), RORC (gene 6097) (P51449 whole entry, looked up, the tested form may be a part): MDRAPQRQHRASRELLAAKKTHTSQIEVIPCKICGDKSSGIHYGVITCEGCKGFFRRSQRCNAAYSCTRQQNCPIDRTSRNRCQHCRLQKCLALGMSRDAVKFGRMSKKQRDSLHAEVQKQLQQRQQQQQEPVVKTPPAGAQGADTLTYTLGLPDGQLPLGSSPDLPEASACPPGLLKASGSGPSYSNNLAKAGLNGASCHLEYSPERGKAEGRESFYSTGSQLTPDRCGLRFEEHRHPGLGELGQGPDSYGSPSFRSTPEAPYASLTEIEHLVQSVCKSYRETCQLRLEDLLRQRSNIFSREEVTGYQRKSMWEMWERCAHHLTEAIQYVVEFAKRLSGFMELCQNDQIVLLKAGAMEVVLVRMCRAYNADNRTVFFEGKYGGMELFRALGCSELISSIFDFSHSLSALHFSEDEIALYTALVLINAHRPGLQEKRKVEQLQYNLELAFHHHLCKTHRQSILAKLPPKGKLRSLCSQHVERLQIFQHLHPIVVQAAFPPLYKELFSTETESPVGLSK
Sequence of Retinoic acid receptor RXR-alpha (Homo sapiens) (P19793 whole entry, looked up, the tested form may be a part): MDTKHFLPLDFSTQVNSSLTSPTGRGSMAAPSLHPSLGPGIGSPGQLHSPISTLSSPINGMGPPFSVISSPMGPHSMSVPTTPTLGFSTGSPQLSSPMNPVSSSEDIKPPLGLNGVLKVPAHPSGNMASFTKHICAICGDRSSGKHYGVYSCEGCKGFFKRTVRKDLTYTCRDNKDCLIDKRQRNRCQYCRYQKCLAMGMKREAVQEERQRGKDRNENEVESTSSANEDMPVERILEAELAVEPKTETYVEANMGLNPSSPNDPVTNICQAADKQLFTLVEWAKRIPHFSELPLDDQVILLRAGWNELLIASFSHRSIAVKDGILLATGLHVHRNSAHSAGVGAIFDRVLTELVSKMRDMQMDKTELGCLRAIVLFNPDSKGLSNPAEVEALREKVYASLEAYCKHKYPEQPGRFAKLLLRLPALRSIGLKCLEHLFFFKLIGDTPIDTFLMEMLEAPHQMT
Sequence of human Thyroid Receptor alpha (THRa1), THRA (gene 7067) (P10827 whole entry, looked up, the tested form may be a part): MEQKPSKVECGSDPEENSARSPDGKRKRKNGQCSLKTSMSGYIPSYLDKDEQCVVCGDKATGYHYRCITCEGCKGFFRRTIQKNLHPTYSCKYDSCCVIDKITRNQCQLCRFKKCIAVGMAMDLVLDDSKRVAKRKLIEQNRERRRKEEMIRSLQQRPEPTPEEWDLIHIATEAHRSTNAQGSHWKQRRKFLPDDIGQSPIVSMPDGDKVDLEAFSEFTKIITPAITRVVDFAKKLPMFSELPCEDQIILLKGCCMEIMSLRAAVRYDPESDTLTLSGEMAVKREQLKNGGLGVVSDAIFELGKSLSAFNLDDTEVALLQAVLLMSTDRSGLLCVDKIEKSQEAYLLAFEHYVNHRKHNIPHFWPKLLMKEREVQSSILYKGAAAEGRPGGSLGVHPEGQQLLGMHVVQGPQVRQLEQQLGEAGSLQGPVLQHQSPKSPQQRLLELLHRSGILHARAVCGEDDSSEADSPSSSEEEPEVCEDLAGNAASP
Sequence of human Vitamin D Receptor (VDR), VDR (gene 7421) (P11473 whole entry, looked up, the tested form may be a part): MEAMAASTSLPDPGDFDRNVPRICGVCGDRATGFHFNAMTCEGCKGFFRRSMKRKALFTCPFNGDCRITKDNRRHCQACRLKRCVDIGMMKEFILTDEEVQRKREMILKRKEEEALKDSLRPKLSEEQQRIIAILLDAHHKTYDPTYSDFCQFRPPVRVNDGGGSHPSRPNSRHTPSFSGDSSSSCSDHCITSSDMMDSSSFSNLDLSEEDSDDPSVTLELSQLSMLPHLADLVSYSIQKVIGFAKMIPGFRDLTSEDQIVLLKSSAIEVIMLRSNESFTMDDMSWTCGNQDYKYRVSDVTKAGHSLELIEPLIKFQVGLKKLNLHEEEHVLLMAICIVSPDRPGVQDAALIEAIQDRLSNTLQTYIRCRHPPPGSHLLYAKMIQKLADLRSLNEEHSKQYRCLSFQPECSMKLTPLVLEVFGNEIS
Sequence of human RAR-related Orphan Receptor beta (RORb), RORB (gene 6096) (Q92753 whole entry, looked up, the tested form may be a part): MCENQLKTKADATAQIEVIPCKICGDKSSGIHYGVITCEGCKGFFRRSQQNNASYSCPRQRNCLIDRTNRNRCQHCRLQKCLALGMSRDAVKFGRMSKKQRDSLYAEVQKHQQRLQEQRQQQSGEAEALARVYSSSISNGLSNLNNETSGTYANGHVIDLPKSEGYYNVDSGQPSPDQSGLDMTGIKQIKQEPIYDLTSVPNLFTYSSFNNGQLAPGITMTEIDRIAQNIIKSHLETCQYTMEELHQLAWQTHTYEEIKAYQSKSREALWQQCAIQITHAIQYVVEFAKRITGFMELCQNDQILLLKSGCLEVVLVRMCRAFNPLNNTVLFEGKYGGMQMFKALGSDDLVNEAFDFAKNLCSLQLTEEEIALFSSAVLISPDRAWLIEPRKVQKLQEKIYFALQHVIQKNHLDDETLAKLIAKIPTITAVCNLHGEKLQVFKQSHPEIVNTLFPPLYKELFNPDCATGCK
Sequence of E-selectin (Homo sapiens) (P16581 whole entry, looked up): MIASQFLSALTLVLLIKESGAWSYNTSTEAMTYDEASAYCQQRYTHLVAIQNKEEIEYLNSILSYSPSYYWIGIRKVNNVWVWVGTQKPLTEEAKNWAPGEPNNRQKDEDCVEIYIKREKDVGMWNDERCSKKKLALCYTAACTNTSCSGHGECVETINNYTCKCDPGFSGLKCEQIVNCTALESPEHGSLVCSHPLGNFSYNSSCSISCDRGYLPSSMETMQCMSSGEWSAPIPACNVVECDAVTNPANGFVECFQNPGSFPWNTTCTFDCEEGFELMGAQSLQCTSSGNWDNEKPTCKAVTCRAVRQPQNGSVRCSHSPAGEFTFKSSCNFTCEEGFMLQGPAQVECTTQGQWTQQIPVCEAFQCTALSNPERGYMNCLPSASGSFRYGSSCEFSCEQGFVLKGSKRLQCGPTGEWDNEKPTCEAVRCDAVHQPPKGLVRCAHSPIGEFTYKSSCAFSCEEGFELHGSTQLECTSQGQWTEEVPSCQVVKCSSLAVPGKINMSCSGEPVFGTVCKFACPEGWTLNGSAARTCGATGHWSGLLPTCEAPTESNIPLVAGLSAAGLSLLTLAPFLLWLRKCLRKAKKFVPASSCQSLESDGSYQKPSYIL
Sequence of human Retinoid X Receptor beta (RXRb), RXRB (gene 6257) (P28702 whole entry, looked up, the tested form may be a part): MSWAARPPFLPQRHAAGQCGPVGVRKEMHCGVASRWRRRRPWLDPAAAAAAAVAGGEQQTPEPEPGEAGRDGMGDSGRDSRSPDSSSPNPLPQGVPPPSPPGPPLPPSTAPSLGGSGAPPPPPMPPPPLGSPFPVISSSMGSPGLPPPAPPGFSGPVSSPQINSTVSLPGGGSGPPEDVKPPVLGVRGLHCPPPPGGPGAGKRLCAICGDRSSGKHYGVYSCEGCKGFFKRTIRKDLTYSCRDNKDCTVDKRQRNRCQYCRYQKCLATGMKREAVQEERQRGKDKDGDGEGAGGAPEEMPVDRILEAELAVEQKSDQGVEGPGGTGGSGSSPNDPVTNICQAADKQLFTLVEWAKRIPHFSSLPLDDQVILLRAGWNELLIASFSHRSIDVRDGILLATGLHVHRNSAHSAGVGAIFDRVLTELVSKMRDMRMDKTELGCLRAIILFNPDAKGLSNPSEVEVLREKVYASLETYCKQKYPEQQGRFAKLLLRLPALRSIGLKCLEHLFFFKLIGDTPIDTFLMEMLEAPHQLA

Structure (SMILES): Cc1cc(O)c(C(C)(C)C)cc1C(C)(C)C
- outcome [1]: inactive
- outcome [2]: inactive
- AC50 [3]: 2.58 µM (active)
- outcome [4]: inactive
- AC50 [5]: 3.91 µM (active)
- AC50 [6]: 4.59 µM (active)
- AC50 [7]: 3.83 µM (active)
- AC50 [8]: 3.17 µM (active)
- AC50 [9]: 2.73 µM (active)
- AC50 [10]: 11.5 µM (active)
- outcome [11]: inactive
- AC50 [12]: 12.5 µM (active)
- AC50 [13]: 5.32 µM (active)
- AC50 [14]: 4.77 µM (active)
- AC50 [15]: 5.9 µM (active)

Structure (SMILES): O=c1[nH]cccc1O
- outcome [1]: inactive
- outcome [2]: inactive
- outcome [4]: inactive

Structure (SMILES): Brc1ccccn1
- outcome [1]: inactive
- outcome [2]: inactive
- outcome [4]: inactive
- outcome [11]: inactive

Structure (SMILES): CCOCN(C(=O)CS(=O)(=O)O)c1c(C)cccc1CC
- outcome [1]: inactive
- outcome [2]: inactive
- outcome [4]: inactive

Structure (SMILES): Cc1cc(C)c(O)c(C(C)(C)C)c1
- outcome [1]: inactive
- outcome [2]: inactive
- outcome [16]: inactive
- AC50 [3]: 28.9 µM (active)
- outcome [4]: inactive
- AC50 [5]: 28.9 µM (active)
- AC50 [6]: 29 µM (active)
- AC50 [7]: 30.7 µM (active)
- AC50 [9]: 20 µM (active)
- outcome [10]: inactive
- AC50 [17]: 29 µM (active)
- AC50 [12]: 14.9 µM (active)
- AC50 [13]: 20 µM (active)
- AC50 [14]: 29.5 µM (active)
- AC50 [15]: 32 µM (active)

Structure (SMILES): CC(=O)c1ccccc1N
- outcome [1]: inactive
- outcome [2]: inactive
- outcome [16]: inactive
- outcome [3]: inactive
- outcome [4]: inactive
- outcome [11]: inactive

Structure (SMILES): O=C(Cl)C(F)(F)C(F)(F)C(F)(F)C(F)(F)C(F)(F)C(F)(F)C(F)(F)F
- outcome [1]: inactive
- outcome [2]: inactive
- outcome [16]: inactive
- AC50 [3]: 34.6 µM (active)
- outcome [4]: inactive
- outcome [5]: inactive
- outcome [18]: inactive
- outcome [6]: inactive
- outcome [7]: inactive
- outcome [8]: inactive
- outcome [9]: inactive
- outcome [10]: inactive
- outcome [11]: inactive
- AC50 [17]: 6 µM (active) and 24 µM (active)
- outcome [17]: inactive
- outcome [13]: inactive
- outcome [14]: inactive
- outcome [15]: inactive

Structure (SMILES): CCC(C)CO (stereo not given)
- outcome [1]: inactive
- outcome [16]: inactive
- outcome [4]: inactive

Structure (SMILES): O=S(=O)(O)CCC(F)(F)C(F)(F)C(F)(F)C(F)(F)C(F)(F)C(F)(F)C(F)(F)C(F)(F)F
- outcome [1]: inactive
- outcome [2]: inactive
- outcome [16]: inactive
- outcome [5]: inactive
- outcome [6]: inactive
- outcome [7]: inactive
- outcome [8]: inactive
- outcome [9]: inactive
- outcome [10]: inactive
- outcome [13]: inactive
- outcome [14]: inactive
- outcome [15]: inactive

Structure (SMILES): CCCCCC/C=C/CCCCCCCC(=O)O
- outcome [1]: inactive
- outcome [2]: inactive
- AC50 [16]: 100 µM (active)

Structure (SMILES): O=c1cccc[nH]1
- outcome [1]: inactive
- outcome [2]: inactive
- outcome [3]: inactive
- outcome [11]: inactive

Structure (SMILES): C=C(C)CCCC
- outcome [2]: inactive
- outcome [16]: inactive
- outcome [3]: inactive
- outcome [4]: inactive
- outcome [11]: inactive

Structure (SMILES): CCc1ccc(C)nc1
- outcome [2]: inactive

Structure (SMILES): C=CC(=O)OCCC(F)(F)C(F)(F)C(F)(F)C(F)(F)F
- outcome [2]: inactive
- outcome [16]: inactive
- outcome [3]: inactive
- AC50 [5]: 33.7 µM (active) and 30 µM (active)
- outcome [6]: inactive
- outcome [7]: inactive
- outcome [9]: inactive
- outcome [10]: inactive
- outcome [11]: inactive
- outcome [17]: inactive
- outcome [13]: inactive
- outcome [14]: inactive
- outcome [15]: inactive
